# Screens as filed in PubChem BioAssay.
# HepG2 tox – counter-screen for TGF-b inhibitors: cytotoxicity in HepG2 cells; AID 588856; Potency, µM (series often up to 46.1 µM), actives largely listed as cytotoxic; 410,000 compounds, 0.76% hits; HepG2 CAGA-GFP viability, ATP luminescence, 18 h
#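 CellTiter-Glo luminescence gave cytotoxicity after 18 hours at 37 degrees C. The cells were HepG2 CAGA-GFP in 1% FBS DMEM, stimulated with 500 pg/mL TGF-beta after compound addition. %Activity was normalised to no-cell wells (complete cell-killing) and DMSO (no toxicity), and curves were fitted and classified.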
# DT40 TDP1 CPT – DT40-hTDP1 cell growth loss with CPT; Potency, µM (titrated, usually from 46.2 µM), usual class: inhibitors; chicken DT40 Tdp1-/-;hTDP1 cells + 20 nM CPT, ATP luminescence, 48 h; 420,000 compounds, 12% hits; AID 686979; also: nearly all actives have a fitted effect of over 55% in size
#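 Chicken DT40 Tdp1-/- cells stably complemented with human TDP1 were seeded at 400 cells/well in medium containing 20 nM camptothecin, exposed to pin-transferred compounds, and grown at 37 °C for at least 48 hr. Viability was read as ATP luminescence.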
# IL1B secr inh – inhibitors of inflammasome signaling (IL-1 beta secretion); activity change, % at 57.5 µM; AID 743279; THP-1 LPS/ATP IL-1B secretion, AlphaLISA, 16 h; active compounds read low; 360,000 compounds, 4.7% hits; in the data active = activity change below about -50%; inconclusive = mostly about -30% to -49%
#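 THP-1 cells pretreated 1 hr with compounds (up to 57.5 uM final), then stimulated with LPS (250 ng/mL final) plus ATP (1.25 mM final); secreted IL-1B measured by AlphaLISA after 16 hr, decreased signal indicating inhibition.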
# TGFb inhibitor – TGF-b pathway inhibition | HepG2 CAGA-GFP TGF-b/SMAD3 reporter, GFP fluorescence, 18 h; TGF-beta stimulated, 500 pg/mL final | Potency, µM (titrated, usually from 46.1 µM), actives largely listed as inhibitors | 410,000 compounds, 1.2% hits; also: nearly all actives have a fitted effect of over 65% in size
#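 Inhibition of TGF-beta-driven CAGA-GFP reporter expression in HEPG2 cells is measured by cellular GFP fluorescence after 18 h stimulation with 500 pg/mL recombinant TGF-beta in 1% FBS medium at 37 degrees C.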
# ASM inhibitor – blocks human secretory acid sphingomyelinase; P17405; placental ASM, HMU-PC fluorogenic substrate, 60 min; Potency, µM (top dose mostly 57.5 µM), hits mostly inhibitors; 340,000 compounds, 0.006% hits; AID 504937
# Target sequence (P17405 47-631 limits assumed): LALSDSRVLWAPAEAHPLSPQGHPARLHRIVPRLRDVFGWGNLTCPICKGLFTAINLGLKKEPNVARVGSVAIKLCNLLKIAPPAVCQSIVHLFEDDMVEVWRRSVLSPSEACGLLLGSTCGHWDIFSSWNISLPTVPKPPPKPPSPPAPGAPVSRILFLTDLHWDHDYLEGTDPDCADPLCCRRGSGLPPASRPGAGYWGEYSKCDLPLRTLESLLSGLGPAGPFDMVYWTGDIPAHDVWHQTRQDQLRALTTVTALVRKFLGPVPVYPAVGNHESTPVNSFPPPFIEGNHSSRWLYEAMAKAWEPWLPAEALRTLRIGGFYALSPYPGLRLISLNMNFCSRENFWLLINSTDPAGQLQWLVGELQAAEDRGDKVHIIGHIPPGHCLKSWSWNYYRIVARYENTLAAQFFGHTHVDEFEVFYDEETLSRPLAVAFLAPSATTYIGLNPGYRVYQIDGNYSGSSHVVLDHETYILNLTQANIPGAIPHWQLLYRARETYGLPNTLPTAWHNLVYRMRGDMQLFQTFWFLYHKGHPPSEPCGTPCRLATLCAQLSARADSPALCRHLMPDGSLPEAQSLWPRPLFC
#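 Fluorescence read-out (Ex 386 nm, Em 447 nm) after stopping the reaction at pH 10. Enzyme: ASM from human placenta; substrate HMU-PC0, 9 uM final; 60 min, 37 °C. Compound preincubation 10 min, ambient temperature.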
# TDP1 cell noCPT – qHTS for Inhibitors of human tyrosyl-DNA phosphodiesterase 1 (TDP1): qHTS in cells in absence of CPT; DT40 Tdp1-/- hTDP1 cells, no CPT, ATP luminescence, 48 h; Potency, µM (highest dose often 46.2 µM), hits mostly inhibitors; 420,000 compounds, 15% hits; AID 686978, 2013; also: nearly all actives have a fitted effect of over 55% in size
#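 No-CPT arm: Tdp1-/-;hTDP1 DT40 cells (400/well) plus compounds, incubated ≥48 hr at 37 °C. Readout CellTiter-Glo luminescence.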
# Numbers stand for hits; . = inactive; ? = inconclusive; / = no result given; ! = not confirmed by another sample; [ ] = dose if it differs, or a comment. Only some compounds are listed: those with a hit (about 19% of all), similar ones and a draw of the others. Unless noted, calls follow the shape of the dose curve; as a rule, active = well fitted curve in the direction sought with a large enough effect; inconclusive = small, poorly fitted or top-dose-only effect, or another doubt; inactive = no such curve, though single readings can be large; an effect the other way counts as inactive or inconclusive.
SMILES,HepG2 tox,DT40 TDP1 CPT,IL1B secr inh,TGFb inhibitor,ASM inhibitor,TDP1 cell noCPT
CCC1Oc2ccc(C)cc2N(CC(=O)NCc2ccc(OC)cc2)C1=O (stereo not given),.,.,/,.,/,.
Nc1nc(COC(=O)C2CC(=O)N(Cc3ccccc3Cl)C2)nc(Nc2ccccc2)n1 (stereo not given),.,.,.,.,.,.
COC(=O)c1ccc(Oc2nc3c(c(=O)n(C)c(=O)n3C)n2CCC(C)C)cc1,.,?,.,.,.,23µM
Cc1cc(-c2cccs2)c2c(n1)sc1c(=O)[nH]c(=O)[nH]c12,.,16µM,.,.,.,?
CC1=NOC(=O)/C1=C\c1ccc2c(c1)OCO2,.,?,-96.5,?,.,14.6µM
FC(F)(F)c1cc(-c2ccccc2)nc2cc(-c3ccccc3)nn12,.,.,/,.,/,.
Cc1cc(NC(=O)CSc2nc(C3CC3)nc3sc4c(c23)CCC(C)C4)no1 (stereo not given),.,16µM,.,.,.,18µM
Cc1ccccc1CNc1ccc(C(CC(N)=O)NC(=O)c2ccccc2)cc1[N+](=O)[O-] (stereo not given),.,16µM,-78,.,.,23µM
COc1cc2c(cc1OC)CN(C(=O)c1ccc3[nH]c(C)c(C)c3c1)CC2,.,?,.,?,.,?
CCOC(=O)CN(c1cc([N+](=O)[O-])ccc1OC)S(C)(=O)=O,.,.,-60,.,.,.
COc1ccc(CNC(=O)CCc2c(C)c3cc4c(C)c(C)oc4cc3oc2=O)cc1,.,?,/,.,/,?
COC(=O)c1ccc2c(=O)n(CCCCCC(=O)NCCc3ccccc3)c(=O)[nH]c2c1,.,?,/,.,/,18µM
Cc1cc(OCCOc2cccc3cccnc23)cc(C)c1Cl,.,15µM,.,.,.,18µM
COc1ccc(NC(=O)CCn2c(-c3ccc(F)cc3)cc(C(C)=O)c2C)c(OC)c1,.,?,/,?,/,?
O=C(Nc1cccc(NC(=O)c2ccc(-c3ccc(Br)cc3)o2)c1)c1ccco1,.,?,.,.,.,13µM
C[C@H](NC(=O)c1nc[nH]c1C(=O)N[C@@H](C)c1ccccc1)c1ccccc1,.,?,.,?,.,?
Cc1onc(-c2ccccc2Cl)c1C(=O)Nc1ccc(Cl)cn1,.,?,.,.,.,?
O=C(CCc1nnc2ccc(N3CCC4(CC3)OCCO4)nn12)N1CCCCC1,.,.,.,.,.,.
Cc1cc2nc(-c3ccco3)c(CC(C)(C)C)n2c(C)c1Br,.,23µM,.,?,/,23µM
CCC(=O)OCC(=O)[C@@]1(OC(=O)CC)[C@@H](C)C[C@H]2[C@@H]3CCC4=CC(=O)C=C[C@]4(C)[C@@]3(Cl)[C@@H](O)C[C@@]21C,.,23.7µM,-58.5,.,.,16.4µM
CC(=O)c1ccc(NC(=O)CSc2ccc3nnc(CCNS(=O)(=O)c4ccc(C)cc4)n3n2)cc1,.,.,/,.,/,?
Cc1ccc(C(=O)NC(=C(Cl)Cl)S(=O)(=O)c2ccccc2)cc1,.,?,-95,?,.,21µM
C=CCc1cc(C)ccc1OCCOCCn1ccnc1,.,?,.,.,.,?
CCOC(=O)C1(Cc2cccc(OC)c2)CCN(Cc2cccc3c2OCO3)CC1,.,?,.,.,.,18µM
CN(Cc1ccon1)C(=O)c1cnn(-c2nccc(-c3ccc4c(c3)OCO4)n2)c1C1CC1,/,.[9.04 µM],/,/,/,.
SMILES,HepG2 tox,DT40 TDP1 CPT,IL1B secr inh,TGFb inhibitor,ASM inhibitor,TDP1 cell noCPT
CC(=O)NC(CCCNC(=S)NC1CCCCC1)C(=O)O (stereo not given),.,.,.,.,.,.
Cc1cc(C)cc(-n2c(SCC(=O)Nc3ccccc3F)nc3c(oc4ccccc43)c2=O)c1,.,16µM,/,.,/,7.3µM
COCCCn1c(=O)/c(=C\c2ccccc2OC(C)C)s/c1=C(/C#N)C(=O)Nc1ccc(C(=O)O)cc1,.,?,.,.,.,14.6µM
C#CCNC(=O)C[C@@H]1C[C@@]2(C(=O)OC)CC(C)(C)CC=C2N(Cc2ccco2)C1=O,/,.,.,/,/,.
O=C(/C=C/c1ccccc1)NC(=S)NNC(=O)c1cnccn1,.,3.3µM,.,.,.,5.8µM
O=C(OCC(=O)N1CCOCC1)c1ccc(Cl)c(S(=O)(=O)N2CCc3ccccc32)c1,.,.,.,.,.,?
CCc1ccc(OCC(=O)OCC(=O)c2ccc3c(c2)NC(=O)CO3)cc1,.,.,.,.,.,.
CC[C@]12c3[nH]c4ccccc4c3CCN1C(=O)C(CC(=O)NCC13CC4CC(CC(C4)C1)C3)C[C@@H]2C(=O)N1CCN(C(=O)C2CC2)CC1 (stereo not given in full),.,5.2µM,.,.,.,5.2µM
CC(=O)N1c2c(cc(Br)cc2S(=O)(=O)Nc2ccc(OC(F)(F)F)cc2)CC1C (stereo not given),.,18µM,/,?,/,15µM
COc1ccc(Cn2c(=O)[nH]c3cc(C(=O)N4CCN(Cc5ccccc5)CC4)ccc3c2=O)cc1,.,16µM,.,.,.,18µM
COC(=O)c1c(-c2cccs2)csc1NC(=O)COc1ccc(C(C)C)cc1,.,?,/,/,/,21µM
CCOC(=O)[C@@H]1[C@H]2COc3ccc(Br)cc3[C@H]2N2C(=O)N(c3ccc(C(F)(F)F)cc3)C(=O)[C@]12C,.,?,.,.,.,12µM
CCOC(=O)c1c(CN2CCN(C)CC2)oc2ccc(OC)cc12,.,.,?,.,.,.
CCC(c1nnnn1C1CCCCC1)N(Cc1ccco1)Cc1cc2ccc(OC)cc2[nH]c1=O (stereo not given),.,?,-58.3,?,.,16.4µM
CCN(c1ccccc1)c1nnc(NC(=O)Nc2ccc(Br)c(C)c2)s1,.,3.26µM,/,.,/,4.11µM
CCCCCn1c(=O)[nH]c2cc(C(=O)N3CCN(c4cccc(C)c4)C(C)C3)ccc2c1=O (stereo not given),.,20.6µM,/,?,/,9.2µM
COc1ncnc2c1ncn2CCCNCc1ccco1,.,.,.,.,/,.
Cc1nn(CC(=O)Nc2ccc3c(c2)OCCO3)c(C)c1[N+](=O)[O-],.,.,.,.,.,.
COc1ccc(-c2cc(C(=O)N3CCc4c(cnc(C)c4CNC(=O)c4ccsc4)C3)[nH]n2)cc1,/,.[9.04 µM],/,/,/,.
CCOc1ccc(/C(O)=C/C(=O)C(=O)Nc2ccc(S(=O)(=O)NC(C)=O)cc2)cc1,.,25.9µM,.,.,?,.
Cc1ccc(NC(=O)CC(c2ccc(F)cc2)N2Cc3ccccc3C2=O)cc1C (stereo not given),.,.,/,.,/,.
CCOc1ccccc1CNCCCSc1nnnn1C,.,.,/,.,/,.
N#Cc1nc(-c2ccco2)oc1NCc1ccccc1Cl,.,.,.,.,.,?
Cc1cc2c(c(C)c1CCO[C@@H]1O[C@H](CO)[C@@H](O)[C@H](O)[C@H]1O)C(=O)[C@@H](C)[C@@H]2O,.,2.9µM,.,?,.,5.2µM
CCOc1cc(C(=O)Nc2ccc(-c3nc4cc(Cl)ccc4o3)cc2)cc(OCC)c1OCC,.,?,/,.,/,?
